Source: PubChem BioAssay (Tox21)
Values joined by “and” are separate entries in the source; they are usually repeats but may differ in a detail not shown here. Identical values can stand only once. Results filed as inconclusive are left out. Active and inactive are the calls of the source. Unless noted, calls follow the shape of the dose curve; as a rule, active = well fitted curve in the direction sought with a large enough effect in the repeat runs; inconclusive = weak or mixed curves; inactive = no such curve, though single readings can be large; an effect the other way counts as inactive or inconclusive.

What was measured:
[1] = biological target: Progesterone receptor (Homo sapiens) (UniProt P06401); assay: qHTS assay to identify small molecule antagonists of the progesterone receptor (PR) signaling pathway (AID 1346795; active = well fitted inhibition curve with a large enough effect in the signal ratio in the repeat runs, not every such curve was filed as active; the % refers to the signal ratio; also: potency is read from the fitted curve at half-maximal effect)
In short: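 Antagonist mode with agonist R5020 at 1 nM final and 16 hr incubation at 37C. Reporter was beta-lactamase driven by UAS in HEK293T (PR-UAS-bla), 2% charcoal-stripped serum; signal from LiveBLAzer FRET substrate, 2 hr at room temperature.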

[2] = qHTS assay to identify small molecule antagonists of the progesterone receptor (PR) signaling pathway - cell viability counter screen (AID 1346798); also: nearly all actives have a fitted effect of over 50% in size; also: potency is read from the fitted curve at half-maximal effect
In short: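 Cytotoxicity read as CellTiter-Glo luminescence (30 min, room temperature) in the same wells as the beta-lactamase readout. HEK293T PR-UAS-bla cells in charcoal-stripped 2% FBS received compound and R5020, then 16 h at 37C, 5% CO2.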

[3] = qHTS assay to identify small molecule antagonists of the TGF-beta/Smad signaling pathway - cell viability counter screen (AID 1346824); also: nearly all actives have a fitted effect of over 50% in size
In short: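 Cytotoxicity counter-screen run in the same wells as the beta-lactamase Smad reporter read: CellTiter-Glo luminescence after 30 min at room temperature. HEK 293T SBE-bla cells had 5 hr compound exposure at 37 C with TGF-beta1 (0.25 ng/mL stock).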

[4] = qHTS assay to identify small molecule agonists of the TGF-beta/Smad signaling pathway - cell viability counter screen (AID 1346829); also: top concentration of the series differs between compounds; nearly all actives have a fitted effect of over 45% in size
In short: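 Compound-treated SBE-bla HEK 293T cells (5 hr, 37 C) were assessed for viability with CellTiter-Glo in parallel with the reporter read.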

[5] = biological target: Thyrotropin-releasing hormone receptor (Homo sapiens) (UniProt P34981); assay: qHTS assay to identify small molecule antagonists of the thyrotropin-releasing hormone receptor (TRHR) signaling pathway (AID 1346877; active = well fitted inhibition curve with a large enough effect in the repeat runs, not every such curve was filed as active; also: series mostly up to about 51 µM)
In short: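 Intracellular calcium fluorescence, read kinetically every second over 3 min, reports TRH-evoked signalling in HEK293 cells carrying TRHR. Test compounds were added 5 min ahead of a 1 nM TRH challenge.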

[6] = biological target: Thyrotropin-releasing hormone receptor (Homo sapiens) (UniProt P34981); assay: qHTS assay to identify small molecule agonists of the thyrotropin-releasing hormone receptor (TRHR) signaling pathway (AID 1346891; calls by dose curve; also: series mostly up to about 58 µM)
In short: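 Agonist-mode intracellular calcium readout: kinetic fluorescence over 3 min at 1 s intervals after compound addition to TRHR-HEK293 cells (18 h seeded, 2 h dye-loaded at 37 C). Fifteen concentrations, triplicates.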

[7] = Caspase-3/7 induction in HepG2 cells by small molecules, qHTS assay (AID 1346978); also: nearly all actives have a fitted effect of over 15% in size
In short: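 Caspase-3/7 induction was measured by Caspase-Glo 3/7 luminescence (30 min, room temperature) after a 17 hr compound exposure of wild-type HepG2 cells seeded at 2,000 per well and pre-incubated 5 hr.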

[8] = Caspase-3/7 induction in CHO-K1 cells by small molecules, qHTS cell viability counter screen (AID 1346979); also: nearly all actives have a fitted effect of over 35% in size; also: potency is read from the fitted curve at half-maximal effect
In short: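 Cytotoxicity counter screen: CellTiter-Fluor added to compound-treated wild-type CHO-K1 cells at 16 h (37C, 5% CO2), fluorescence measured 1 h later; same wells as caspase-3/7 measurement.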

[9] = Caspase-3/7 induction in CHO-K1 cells by small molecules, qHTS assay (AID 1346980); also: nearly all actives have a fitted effect of over 15% in size
In short: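 Luminescent Caspase-Glo 3/7 read (30min, room temperature) quantified apoptosis induction. Cells were wild-type CHO-K1, treated with compound for 17hr at 37 C and 5% CO2.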

[10] = Caspase-3/7 induction in HepG2 cells by small molecules, qHTS cell viability counter screen (AID 1346981); also: nearly all actives have a fitted effect of over 30% in size; also: potency is read from the fitted curve at half-maximal effect
In short: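 HepG2, WT, 2,000 cells/well; 5 hr pre-incubation 37 C/5% CO2; compound pin-transferred from DMSO; 16 hr exposure; CellTiter-Fluor, 1 hr; fluorescence read.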

[11] = qHTS assay to identify small molecule agonists of the TGF-beta/Smad signaling pathway (AID 1346859; active = well fitted activation curve with a large enough effect in the signal ratio in the repeat runs, not every such curve was filed as active; the % refers to the signal ratio; also: series mostly up to about 77 µM)
In short: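 Fluorescence (ex 405 nm; em 460 and 530 nm) was read 2 h after LiveBLAzer FRET substrate at RT. The preceding compound treatment of overnight-plated SBE-bla HEK293T cells lasted 5 h at 37 C.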

[12] = Human pregnane X receptor (PXR) small molecule agonists, qHTS cell viability counter screen (AID 1346977); also: nearly all actives have a fitted effect of over 50% in size; also: potency is read from the fitted curve at half-maximal effect
In short: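 Same-well viability read: CellTiter-Fluor added after 23 hr compound exposure, fluorescence measured 1 hr later. Cells were PXR-Luc HepG2 seeded at 2,000/well in 5% charcoal-stripped FBS medium, rested 5 hr before dosing at 37 C.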

[13] = biological target: Nuclear receptor subfamily 1 group I member 2 (Homo sapiens) (UniProt O75469); assay: Human pregnane X receptor (PXR) small molecule agonists, qHTS assay (AID 1346982); also: nearly all actives have a fitted effect of over 35% in size; also: potency is read from the fitted curve at half-maximal effect
In short: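 Luciferase signal from ONE-Glo (30 min, room temperature) measured activation of hPXR-driven CYP3A4 reporter expression in PXR-Luc HepG2 cells treated with compounds for 24 hr at 37 C.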

[14] = biological target: Cytochrome P450 2D6 (Homo sapiens) (UniProt P10635); assay: Cytochrome P450 Family 2 Subfamily D Member 6 (CYP2D6) small molecule antagonists: luciferase reporter qHTS assay (AID 1671196); also: nearly all actives have a fitted effect of over 50% in size; also: potency is read from the fitted curve at half-maximal effect
In short: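 Read-out is luminescence from luciferin formed by CYP2D6 turnover of a proluciferin substrate, recorded as relative luminescence units. Reactions ran 1 h at room temperature after NADPH regeneration solution was added.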

[15] = biological target: Cytochrome P450 2C9 (Homo sapiens) (UniProt P11712); assay: Cytochrome P450 Family 2 Subfamily C Member 9 (CYP2C9) small molecule antagonists: luciferase reporter qHTS assay (AID 1671198); also: nearly all actives have a fitted effect of over 50% in size; also: potency is read from the fitted curve at half-maximal effect
In short: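 Enzyme-substrate mix preincubated with compound 10 min at room temperature; reaction started with NADPH regeneration solution, 1 h 37C. Luminescent luciferin product read after 20 min detection reagent.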

[16] = qHTS assay to identify small molecule agonists of the progesterone receptor (PR) signaling pathway - cell viability counter screen (AID 1346799; calls by dose curve; also: nearly all actives have a fitted effect of over 45% in size; also: potency is read from the fitted curve at half-maximal effect)
In short: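 Cytotoxicity measured by CellTiter-Glo luminescence (30 min, RT) in the same wells as the PR beta-lactamase agonist read. Those HEK293T cells had 16 h compound treatment at 37 C in 2% charcoal-stripped FBS medium.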

[17] = biological target: Nuclear receptor subfamily 1 group I member 2 (Rattus norvegicus) (UniProt Q9R1A7); assay: Rat pregnane X receptor (rPXR) activation by small molecules, qHTS assay (AID 1346983); settings: rPXR luciferase reporter cells, One-Glo luminescence, 24 h; max activation: hits give high values; also: nearly all actives have a fitted effect of over 20% in size
In short: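 Luminescent readout (One-Glo luciferase, 30 min room temperature) followed 24 hr compound treatment at 37 C of rPXR cells plated 2,000 per well and preincubated 5hr; qHTS format with compounds delivered in DMSO.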

[18] = biological target: Nuclear receptor subfamily 1 group I member 2 (Homo sapiens) (UniProt O75469); assay: CYP3A4 induction through human pregnane X receptor (PXR) by small molecules, qHTS assay (AID 1346984); also: nearly all actives have a fitted effect of over 40% in size; also: potency is read from the fitted curve at half-maximal effect
In short: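 Luminescence readout: luciferase signal after One-Glo (30 min, room temperature), following 3 h at 37C with 3uM final Luciferin-IPA P450 substrate. Cells were DPX-2 (HepG2, PXR/CYP3A4-luc co-transfected) dosed for 24 h.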

[19] = biological target: Nuclear receptor subfamily 1 group I member 2 (Homo sapiens) (UniProt O75469); assay: Human pregnane X receptor (PXR) activation by small molecules, qHTS assay (AID 1346985); also: nearly all actives have a fitted effect of over 40% in size
In short: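 DPX-2 cells (HepG2 co-transfected with a PXR response element and a CYP3A4-promoter luciferase construct) were seeded at 2,000 per well, rested 5 hr at 37C, then exposed to DMSO-dissolved compounds for 24 hr. Activation was read as luciferase luminescence.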

[20] = biological target: Cytochrome P450 2C19 (Homo sapiens) (UniProt P33261); assay: Cytochrome P450 Family 2 Subfamily C Member 19 (CYP2C19) small molecule antagonists: luciferase reporter qHTS assay (AID 1671197); also: nearly all actives have a fitted effect of over 65% in size; also: potency is read from the fitted curve at half-maximal effect
In short: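 P450-Glo CYP2C19 screening system; proluciferin substrate; DMSO compound stocks; 10 min RT preincubation; NADPH regeneration, 1 h at 37C; luciferin detection reagent, 20 min RT; luminescence as RLU.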
% is scaled to controls: 0 for no effect and ±100 for the full control effect.

Cytochrome P450 2C19 (Homo sapiens), sequence (P33261 whole entry, looked up): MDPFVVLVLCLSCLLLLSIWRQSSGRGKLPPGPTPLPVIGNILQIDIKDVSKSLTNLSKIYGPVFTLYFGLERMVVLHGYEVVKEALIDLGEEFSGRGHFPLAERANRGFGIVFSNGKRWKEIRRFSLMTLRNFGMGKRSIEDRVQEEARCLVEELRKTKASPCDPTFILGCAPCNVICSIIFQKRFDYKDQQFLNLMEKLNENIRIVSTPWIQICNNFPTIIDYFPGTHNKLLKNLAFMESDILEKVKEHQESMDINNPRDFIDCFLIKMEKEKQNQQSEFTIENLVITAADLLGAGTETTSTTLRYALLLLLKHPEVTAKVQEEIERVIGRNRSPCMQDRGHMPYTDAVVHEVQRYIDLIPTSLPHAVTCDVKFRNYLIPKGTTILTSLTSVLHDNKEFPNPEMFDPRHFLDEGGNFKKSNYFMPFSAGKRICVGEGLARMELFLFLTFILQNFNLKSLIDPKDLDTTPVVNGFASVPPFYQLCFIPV
Cytochrome P450 2D6 (Homo sapiens), sequence (P10635 whole entry, looked up): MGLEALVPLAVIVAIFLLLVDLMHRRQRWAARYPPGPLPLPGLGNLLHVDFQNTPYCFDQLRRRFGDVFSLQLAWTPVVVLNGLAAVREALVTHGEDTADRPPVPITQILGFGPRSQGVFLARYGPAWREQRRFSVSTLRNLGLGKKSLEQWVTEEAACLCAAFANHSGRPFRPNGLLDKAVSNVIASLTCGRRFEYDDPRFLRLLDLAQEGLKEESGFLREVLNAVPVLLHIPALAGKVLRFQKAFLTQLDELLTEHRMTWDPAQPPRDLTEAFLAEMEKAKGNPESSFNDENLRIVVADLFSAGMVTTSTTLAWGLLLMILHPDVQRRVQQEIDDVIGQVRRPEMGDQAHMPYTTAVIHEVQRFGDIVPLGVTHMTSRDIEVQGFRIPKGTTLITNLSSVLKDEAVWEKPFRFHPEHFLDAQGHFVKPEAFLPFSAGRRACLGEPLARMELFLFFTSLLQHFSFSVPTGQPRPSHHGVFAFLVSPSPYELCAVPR
Progesterone receptor (Homo sapiens), sequence (P06401 whole entry, looked up): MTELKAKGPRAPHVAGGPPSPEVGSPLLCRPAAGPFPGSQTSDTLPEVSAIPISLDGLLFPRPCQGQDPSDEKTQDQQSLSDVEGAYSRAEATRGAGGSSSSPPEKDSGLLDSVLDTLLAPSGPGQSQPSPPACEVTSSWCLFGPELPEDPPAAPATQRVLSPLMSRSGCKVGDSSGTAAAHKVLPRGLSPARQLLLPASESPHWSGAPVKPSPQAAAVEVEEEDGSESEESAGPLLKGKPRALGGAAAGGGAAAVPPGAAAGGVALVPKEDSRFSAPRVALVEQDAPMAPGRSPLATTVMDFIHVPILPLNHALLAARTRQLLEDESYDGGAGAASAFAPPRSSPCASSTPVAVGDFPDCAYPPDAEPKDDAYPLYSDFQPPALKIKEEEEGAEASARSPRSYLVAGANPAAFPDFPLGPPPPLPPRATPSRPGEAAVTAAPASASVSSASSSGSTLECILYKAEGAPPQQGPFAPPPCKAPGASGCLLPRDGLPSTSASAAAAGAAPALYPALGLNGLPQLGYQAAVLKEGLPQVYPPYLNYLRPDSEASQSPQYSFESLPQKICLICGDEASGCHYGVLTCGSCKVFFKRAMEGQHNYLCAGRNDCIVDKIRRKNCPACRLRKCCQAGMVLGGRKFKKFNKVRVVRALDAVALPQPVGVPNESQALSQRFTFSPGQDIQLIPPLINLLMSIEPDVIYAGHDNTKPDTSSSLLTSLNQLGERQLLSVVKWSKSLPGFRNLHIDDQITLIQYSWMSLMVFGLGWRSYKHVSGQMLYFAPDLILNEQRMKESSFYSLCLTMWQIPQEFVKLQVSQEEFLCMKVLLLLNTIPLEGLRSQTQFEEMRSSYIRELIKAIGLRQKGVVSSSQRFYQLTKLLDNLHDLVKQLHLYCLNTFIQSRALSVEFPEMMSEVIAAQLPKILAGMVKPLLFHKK
Nuclear receptor subfamily 1 group I member 2 (Homo sapiens), sequence (O75469 whole entry, looked up): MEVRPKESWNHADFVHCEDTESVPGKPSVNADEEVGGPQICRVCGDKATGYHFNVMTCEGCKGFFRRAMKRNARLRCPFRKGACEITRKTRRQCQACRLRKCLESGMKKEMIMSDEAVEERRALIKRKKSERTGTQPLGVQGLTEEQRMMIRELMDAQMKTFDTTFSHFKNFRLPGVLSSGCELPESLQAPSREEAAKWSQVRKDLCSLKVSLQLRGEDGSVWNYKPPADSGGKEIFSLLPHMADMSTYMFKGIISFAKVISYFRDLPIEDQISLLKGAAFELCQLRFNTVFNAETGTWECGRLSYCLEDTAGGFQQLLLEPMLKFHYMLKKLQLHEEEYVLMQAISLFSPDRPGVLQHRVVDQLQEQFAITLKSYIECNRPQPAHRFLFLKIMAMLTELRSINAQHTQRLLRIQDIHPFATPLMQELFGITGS
Cytochrome P450 2C9 (Homo sapiens), sequence (P11712 whole entry, looked up): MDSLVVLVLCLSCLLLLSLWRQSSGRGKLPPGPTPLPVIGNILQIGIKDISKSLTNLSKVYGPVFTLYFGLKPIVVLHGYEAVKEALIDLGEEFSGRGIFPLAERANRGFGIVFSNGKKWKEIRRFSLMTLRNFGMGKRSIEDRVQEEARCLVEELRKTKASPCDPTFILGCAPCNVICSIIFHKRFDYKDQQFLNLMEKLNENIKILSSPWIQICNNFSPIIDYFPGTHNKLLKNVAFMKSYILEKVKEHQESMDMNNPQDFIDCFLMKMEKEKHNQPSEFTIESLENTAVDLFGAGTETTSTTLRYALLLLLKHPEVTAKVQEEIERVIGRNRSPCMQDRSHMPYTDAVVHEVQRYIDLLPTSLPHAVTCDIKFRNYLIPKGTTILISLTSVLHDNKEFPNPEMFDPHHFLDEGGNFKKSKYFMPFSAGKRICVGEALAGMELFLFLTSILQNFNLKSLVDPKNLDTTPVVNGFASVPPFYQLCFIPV
Thyrotropin-releasing hormone receptor (Homo sapiens), sequence (P34981 whole entry, looked up): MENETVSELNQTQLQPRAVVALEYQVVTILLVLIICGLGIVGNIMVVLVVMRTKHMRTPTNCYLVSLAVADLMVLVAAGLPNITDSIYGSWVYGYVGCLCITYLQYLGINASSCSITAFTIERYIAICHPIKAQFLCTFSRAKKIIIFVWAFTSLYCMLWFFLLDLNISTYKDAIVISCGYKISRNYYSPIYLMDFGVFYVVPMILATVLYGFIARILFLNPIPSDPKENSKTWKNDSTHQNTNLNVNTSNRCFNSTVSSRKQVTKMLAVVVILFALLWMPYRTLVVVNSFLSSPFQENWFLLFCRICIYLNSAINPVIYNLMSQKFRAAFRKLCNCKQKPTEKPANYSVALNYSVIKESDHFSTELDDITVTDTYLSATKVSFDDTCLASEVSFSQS
Nuclear receptor subfamily 1 group I member 2 (Rattus norvegicus), sequence (Q9R1A7 whole entry, looked up): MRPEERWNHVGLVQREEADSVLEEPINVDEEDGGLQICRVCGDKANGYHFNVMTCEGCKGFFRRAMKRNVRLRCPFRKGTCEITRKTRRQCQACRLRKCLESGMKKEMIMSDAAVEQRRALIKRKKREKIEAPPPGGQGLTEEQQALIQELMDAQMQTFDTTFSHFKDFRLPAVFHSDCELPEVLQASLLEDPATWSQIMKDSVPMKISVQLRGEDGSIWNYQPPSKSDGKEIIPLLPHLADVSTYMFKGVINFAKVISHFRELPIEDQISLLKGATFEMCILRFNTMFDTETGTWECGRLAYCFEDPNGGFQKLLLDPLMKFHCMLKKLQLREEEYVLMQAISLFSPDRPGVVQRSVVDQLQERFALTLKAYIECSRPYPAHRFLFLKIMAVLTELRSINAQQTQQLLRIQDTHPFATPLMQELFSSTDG

CCOC(=O)N1CCC(=C2c3ccc(Cl)cc3CCc3cccnc32)CC1
active: Potency [1] 13.7 µM | Potency [2] 61.1 µM | Potency [8] 43.3 µM and 26.6 µM | Potency [10] 54.5 µM
inactive: Potency [3] | Potency [4] | Potency [5] | Potency [6] | Potency [7] | Potency [9]

CCCCNc1c(C(=O)OCC)c(C)nc2c1cnn2CC
inactive: Potency [2] | Potency [3] | Potency [4] | Potency [11] | Potency [12] | Potency [7] | Potency [9] | Potency [10] | Potency [14]
active: Potency [1] 26.6 µM | Potency [13] 29.8 µM | Potency [15] 27.5 µM

C/C=C/C=N/NC(=O)c1ccncc1
inactive: Potency [1] | Potency [16] | Potency [3] | Potency [4] | Potency [11] | Potency [5] | Potency [6] | Potency [12] | Potency [7] | Potency [8] | Potency [9] | Potency [10] | max activation [17] -3.54% | Potency [18] | Potency [19]

CC(C)=CCCC(C)O (stereo not given)
inactive: Potency [1] | Potency [2] | Potency [3] | Potency [4] | Potency [12] | Potency [7] | Potency [8] | Potency [9] | Potency [10] | Potency [13] | Potency [14] | Potency [20] | Potency [15]

CNC(=O)c1cc(Oc2ccc(NC(=O)Nc3ccc(Cl)c(C(F)(F)F)c3)cc2)ccn1
inactive: Potency [4] | Potency [11] | Potency [5] | Potency [6] | Potency [9] | max activation [17] -24.5% | Potency [19]
active: Potency [1] 11.9 µM | Potency [2] 33.5 µM | Potency [12] 23.7 µM | Potency [8] 26.6 µM | Potency [20] 27.5 µM | Potency [15] 17.4 µM

CC(C)=CCCC(C)CCOC(=O)C(C)C (stereo not given)
active: Potency [20] 79.6 µM
inactive: Potency [1] | Potency [16] | Potency [3] | Potency [4] | Potency [11] | Potency [5] | Potency [6] | Potency [12] | Potency [7] | Potency [8] | Potency [9] | Potency [10] | Potency [13] | Potency [14]

CCCCCCCOC(=O)c1ccc(O)cc1
inactive: Potency [2] | Potency [3] | Potency [4] | Potency [12] | Potency [9] | Potency [10]
active: Potency [1] 24.4 µM and 38.6 µM | Potency [8] 61.2 µM and 61.1 µM | Potency [13] 61.1 µM | Potency [14] 71 µM | Potency [20] 7.1 µM and 20 µM | Potency [15] 35.6 µM and 39.9 µM

Cn1cnc2ncnc(N)c21
inactive: Potency [1] | Potency [2] | Potency [3] | Potency [4] | Potency [11] | Potency [5] | Potency [6] | Potency [12] | Potency [7] | Potency [8] | Potency [9] | Potency [10] | Potency [15]

Nc1ncnc2c1ncn2[C@@H]1O[C@H](COP(=O)(O)O)[C@@H](O)[C@H]1O
inactive: Potency [1] | Potency [16] | Potency [3] | Potency [4] | Potency [11] | Potency [5] | Potency [6] | Potency [12] | Potency [7] | Potency [8] | Potency [9] | Potency [10] | Potency [13] | Potency [18] | Potency [19] | Potency [14] | Potency [20] | Potency [15]

CC(=O)O[C@@H]1C[C@@H]2CC[C@@]1(C)C2(C)C
inactive: Potency [1] | Potency [16] | Potency [3] | Potency [4] | Potency [11] | Potency [5] | Potency [6] | Potency [12] | Potency [7] | Potency [8] | Potency [9] | Potency [10] | Potency [13] | Potency [14] | Potency [20] | Potency [15]

c1ccc(Nc2cccc3ccccc23)cc1
inactive: Potency [2] | Potency [16] | Potency [4] | Potency [11] | Potency [5] | Potency [6] | Potency [7] | Potency [9] | Potency [10]
active: Potency [1] 13.9 µM | Potency [8] 61.9 µM | Potency [13] 61.9 µM and 30.6 µM | Potency [14] 32.1 µM | Potency [20] 5.09 µM and 10 µM | Potency [15] 36.1 µM and 35.6 µM

CCO[Si](CCCSSSSCCC[Si](OCC)(OCC)OCC)(OCC)OCC
active: Potency [14] 35.6 µM | Potency [20] 5.03 µM | Potency [15] 12.6 µM
inactive: Potency [1] | Potency [2] | Potency [3] | Potency [4] | Potency [5] | Potency [6] | Potency [12] | Potency [7] | Potency [9] | Potency [10]

CCCCCCCCCC(=O)N(C)C
inactive: Potency [1] | Potency [16] | Potency [3] | Potency [4] | Potency [11] | Potency [5] | Potency [6] | Potency [12] | Potency [7] | Potency [8] | Potency [9] | Potency [10] | Potency [14]
active: Potency [13] 62.1 µM | Potency [20] 36.1 µM | Potency [15] 40.5 µM

CC(C)(C)c1n[nH]c(=O)n(N)c1=O
inactive: Potency [1] | Potency [2] | Potency [3] | Potency [4] | Potency [11] | Potency [5] | Potency [6] | Potency [12] | Potency [7] | Potency [8] | Potency [9] | Potency [10] | Potency [13] | Potency [14] | Potency [20] | Potency [15]

CN1CCN(C2Cc3ccccc3Sc3ccc(Cl)cc32)CC1 (stereo not given)
active: Potency [1] 26.6 µM | Potency [2] 29.8 µM | Potency [16] 29.8 µM | Potency [12] 26.6 µM | Potency [18] 31.6 µM | Potency [14] 0.347 µM | Potency [20] 11 µM
inactive: Potency [4] | Potency [11] | Potency [5] | Potency [6] | Potency [9] | Potency [13]
